Data on 4 compounds can be found in PubChem BioAssay.

For test [1], the system named is Wnt5a (protein binding on small-molecule microarray). Description: Wnt5a binders on small-molecule microarray, primary screen, biophysical, 635/667 nm fluorescence (AID 1142).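 Further: fluorescence read at 667 nm with signal to noise per printed feature.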 Particulars: 635 nm fluorescence, higher = more signal.
Test [2] in a line: cell viability in Huh7 cells, primary screen, cytotoxicity control for HCV replication inhibitor project, CellTiter-Glo luminescence, basal, 48 h (AID 1143).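 Further: Huh7 hepatoma cells carrying a hepatitis C replication reporter with no stimulus; test concentration not given here.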 Particulars: Huh7 HCV replicon, higher = more signal, called active from +8 up or from −8 down. In general terms: Cellular ATP, detected with luciferase, serves as a proxy for viable cell number.
A short description of test [3]: P. aeruginosa biofilm formation inhibitors, primary screen, PAO1 strain, BacTiter-Glo luminescence, LB-PBS (AID 1144). To be noted: 12 h, higher = more signal.
A short description of test [4]: CREB reporter modulators without forskolin, primary screen, cell-based, PC12, CRE-LacZ reporter, unstimulated (AID 1145). To be noted: no forskolin, luminescence, 4.5 h, higher = more signal, called active from +8 up or from −8 down.
Test [5] is described as follows: CREB reporter modulators under forskolin, primary screen, cell-based, PC12, CRE-LacZ reporter, forskolin-stimulated (AID 1146).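 Further: PC12 cells with 6xCRE LacZ reporter stimulated by forskolin 10 µM; beta-galactosidase reporter signal reflecting CREB driven transcription.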 To be noted: luminescence, 4.5 h, higher = more signal, called active from +8 up or from −8 down.
In test [6] the target is Streptavidin (Streptomyces avidinii) (UniProt P22629). The experiment in a line: streptavidin binders on small-molecule microarray, primary screen, artefact control for SMM compound annotation, biophysical, 635/667 nm fluorescence (AID 1147).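 Further: signal reflects streptavidin binding to arrayed compounds as a control protein.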 To be noted: streptavidin binding, higher = more signal.
The nature of test [7]: small-molecule binders of probe aInhba, primary screen, biochemical, small-molecule microarray, 635/667 nm fluorescence (AID 1148).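 Further: score merges 667nm spot fluorescence with signal-to-noise for antibody binding to printed compounds.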 To be noted: higher = more signal.
Test [8] concerns the target Torsin-1A (Homo sapiens) (UniProt O14656). The experiment in a line: torsin A binders from cell lysate, primary screen, small-molecule microarray, wild-type, 635/667 nm (AID 1149). To be noted: COS7 hTOR1A-WT lysate, 635 nm fluorescence, higher = more signal.
The target is the same in test [9]. Description: small-molecule binders of mutant TOR1A in lysate, primary screen, cell lysate, small-molecule microarray, COS7 lysate, 635/667 nm fluorescence (AID 1150).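 Further: score pools 667 nm emission and signal to noise measuring lysate protein binding.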 To be noted: COS7 hTOR1A mutant lysate, 635 nm fluorescence, higher = more signal.
The test system of test [10] is Sonic hedgehog protein (Shh). The experiment in a line: small-molecule binders of Shh protein, primary screen, biochemical, small-molecule microarray, 635/667 nm fluorescence (AID 1151).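 Further: Shh protein binding to compounds spotted on small-molecule microarray slides; score combines spot fluorescence intensity with signal-to-noise across triplicate slides.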 Particulars: small-molecule microarray binding, 635 nm fluorescence; higher = more signal.
Test [11] in a line: E. coli DRC41 culture turbidity changes, primary screen, E. coli filamentation inducer project, strain DRC41, OD650, 48 h (AID 1152).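 Further: E. coli MC1000 strain DRC41 lacking acrAB efflux pump and sulA.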 To be noted: E. coli DRC41 (acrAB sulA), higher = more signal, called active from +8 up or from −8 down.
The nature of test [12]: small-molecule binders of probe aLefty1, primary screen, biochemical, small-molecule microarray, 635/667 nm fluorescence (AID 1153).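 Further: score merges spot fluorescence with signal-to-noise ratio from the scanned slide images.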 Particulars: higher = more signal.
Test [13] is described as follows: PSAC antagonists in infected red cells, primary screen, cell-based, P. falciparum Indochina, OD700, 1 h (AID 1154). To be noted: P. falciparum Indochina infected RBC osmotic lysis, higher = more signal, called active from +8 up or from −8 down.
The nature of test [14]: PSAC antagonists in infected red cells, primary screen, cell-based, P. falciparum Indochina, OD700, 2 h (AID 1155).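 Further: lysis reports solute entry through the parasite surface anion channel PSAC; channel blockers reduce lysis of infected cells.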 Particulars: P. falciparum Indochina infected erythrocytes, osmotic lysis OD700; higher = more signal, called active from +8 up or from −8 down.
A short description of test [15]: osmotic lysis modulators in infected erythrocytes, primary screen, PSAC antagonist project, cell-based, P. falciparum Indochina, OD700, 3 h (AID 1156). Particulars: higher = more signal, called active from +8 up or from −8 down.
Test [16] in a line: PSAC antagonists in infected red cells, primary screen, cell-based, P. falciparum Indochina, OD700, 18 h (AID 1157). To be noted: P. falciparum Indochina infected erythrocytes, osmotic lysis OD700, 18 h; higher = more signal, called active from +8 up or from −8 down.
Test [17] in a line: modulators of S6 phosphorylation in cells, primary screen, cell-based, A549, cytoblot, luminescence, serum-stimulated (AID 1158).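 Further: serum-stimulated A549 lung adenocarcinoma cells; signal is phosphorylated S6 detected by cytoblot immunostaining with HRP secondary.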 Particulars: A549 phospho-S6 cytoblot, 5 h, higher = more signal.
Test [18] addresses NADPH oxidase 2 (Homo sapiens) (UniProt P04839). Description: NOX2-dependent H2O2 signal modulators, primary screen, NOX inhibitor project, cell-based, HEK293-NOX2, PMA-stimulated, Amplex Red fluorescence (AID 1159). Further: test concentration not given here. To be noted: 45 min, higher = more signal, called active from +8 up or from −8 down.
Test [19] has as its target NADPH oxidase 4 (Homo sapiens) (UniProt Q9NPH5). Description: NOX4-dependent H2O2 signal modulators, primary screen, NOX inhibitor project, cell-based, HEK293-NOX4, tetracycline-induced, Amplex Red fluorescence (AID 1160). Particulars: 45 min, higher = more signal, called active from +8 up or from −8 down.
Test [20] addresses NADPH oxidase 5 (Homo sapiens) (UniProt Q96PH1). The experiment in a line: NOX5-dependent H2O2 signal modulators, primary screen, NOX inhibitor project, cell-based, HEK293-NOX5, Amplex Red fluorescence (AID 1161). Particulars: HEK293-NOX5, ionomycin, 45 min, higher = more signal.

Active and inactive are the calls of the source. Unless noted, how the calls were made is not given here.

Sequence of NADPH oxidase 5 (Homo sapiens) (Q96PH1 whole entry, looked up): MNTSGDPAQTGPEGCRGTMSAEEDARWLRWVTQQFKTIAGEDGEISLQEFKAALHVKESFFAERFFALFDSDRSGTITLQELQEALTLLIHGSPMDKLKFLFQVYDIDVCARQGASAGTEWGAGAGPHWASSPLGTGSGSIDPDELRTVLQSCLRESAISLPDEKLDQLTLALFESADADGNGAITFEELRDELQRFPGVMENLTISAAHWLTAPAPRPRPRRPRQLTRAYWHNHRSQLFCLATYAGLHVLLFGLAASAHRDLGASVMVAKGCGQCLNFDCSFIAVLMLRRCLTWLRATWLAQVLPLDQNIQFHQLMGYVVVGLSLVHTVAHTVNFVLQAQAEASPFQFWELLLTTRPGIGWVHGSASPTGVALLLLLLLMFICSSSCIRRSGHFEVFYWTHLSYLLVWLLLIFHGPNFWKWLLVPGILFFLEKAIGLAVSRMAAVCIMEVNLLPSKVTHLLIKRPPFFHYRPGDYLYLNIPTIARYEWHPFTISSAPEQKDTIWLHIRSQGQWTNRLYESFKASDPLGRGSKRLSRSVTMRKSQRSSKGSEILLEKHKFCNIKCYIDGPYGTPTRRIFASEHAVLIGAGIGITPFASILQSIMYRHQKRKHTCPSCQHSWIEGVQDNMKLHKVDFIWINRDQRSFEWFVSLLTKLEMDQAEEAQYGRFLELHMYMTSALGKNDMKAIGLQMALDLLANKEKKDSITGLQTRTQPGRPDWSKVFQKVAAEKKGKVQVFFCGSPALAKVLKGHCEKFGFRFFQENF
Sequence of NADPH oxidase 2 (Homo sapiens) (P04839 whole entry, looked up): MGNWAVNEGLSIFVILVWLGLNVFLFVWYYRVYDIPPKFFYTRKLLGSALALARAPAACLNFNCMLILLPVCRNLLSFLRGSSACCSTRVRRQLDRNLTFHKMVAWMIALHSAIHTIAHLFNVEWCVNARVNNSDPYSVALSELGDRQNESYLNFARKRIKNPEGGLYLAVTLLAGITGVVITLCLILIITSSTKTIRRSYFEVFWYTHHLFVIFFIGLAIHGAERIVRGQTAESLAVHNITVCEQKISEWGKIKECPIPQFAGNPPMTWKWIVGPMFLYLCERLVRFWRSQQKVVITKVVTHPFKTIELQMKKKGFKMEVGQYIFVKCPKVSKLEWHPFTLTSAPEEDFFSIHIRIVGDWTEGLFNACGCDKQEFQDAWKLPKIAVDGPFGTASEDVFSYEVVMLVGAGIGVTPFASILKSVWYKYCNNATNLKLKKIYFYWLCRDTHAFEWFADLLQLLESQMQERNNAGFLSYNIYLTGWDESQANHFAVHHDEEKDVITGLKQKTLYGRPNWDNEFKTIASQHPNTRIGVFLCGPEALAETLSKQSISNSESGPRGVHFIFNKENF
Sequence of Torsin-1A (Homo sapiens) (O14656 whole entry, looked up): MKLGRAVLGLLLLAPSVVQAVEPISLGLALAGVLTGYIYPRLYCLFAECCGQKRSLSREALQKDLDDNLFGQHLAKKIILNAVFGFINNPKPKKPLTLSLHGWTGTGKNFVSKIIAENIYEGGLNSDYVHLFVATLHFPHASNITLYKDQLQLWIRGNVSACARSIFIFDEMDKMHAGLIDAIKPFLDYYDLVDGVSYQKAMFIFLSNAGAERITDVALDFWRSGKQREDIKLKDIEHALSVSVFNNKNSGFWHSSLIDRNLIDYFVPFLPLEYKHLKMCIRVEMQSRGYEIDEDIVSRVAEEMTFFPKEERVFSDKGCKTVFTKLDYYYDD
Sequence of Streptavidin (Streptomyces avidinii) (P22629 whole entry, looked up): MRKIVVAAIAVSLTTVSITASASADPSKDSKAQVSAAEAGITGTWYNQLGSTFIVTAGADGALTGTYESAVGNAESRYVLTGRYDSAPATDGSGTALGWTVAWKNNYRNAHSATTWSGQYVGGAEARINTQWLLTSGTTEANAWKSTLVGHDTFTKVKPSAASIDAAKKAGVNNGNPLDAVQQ
Sequence of NADPH oxidase 4 (Homo sapiens) (Q9NPH5 whole entry, looked up): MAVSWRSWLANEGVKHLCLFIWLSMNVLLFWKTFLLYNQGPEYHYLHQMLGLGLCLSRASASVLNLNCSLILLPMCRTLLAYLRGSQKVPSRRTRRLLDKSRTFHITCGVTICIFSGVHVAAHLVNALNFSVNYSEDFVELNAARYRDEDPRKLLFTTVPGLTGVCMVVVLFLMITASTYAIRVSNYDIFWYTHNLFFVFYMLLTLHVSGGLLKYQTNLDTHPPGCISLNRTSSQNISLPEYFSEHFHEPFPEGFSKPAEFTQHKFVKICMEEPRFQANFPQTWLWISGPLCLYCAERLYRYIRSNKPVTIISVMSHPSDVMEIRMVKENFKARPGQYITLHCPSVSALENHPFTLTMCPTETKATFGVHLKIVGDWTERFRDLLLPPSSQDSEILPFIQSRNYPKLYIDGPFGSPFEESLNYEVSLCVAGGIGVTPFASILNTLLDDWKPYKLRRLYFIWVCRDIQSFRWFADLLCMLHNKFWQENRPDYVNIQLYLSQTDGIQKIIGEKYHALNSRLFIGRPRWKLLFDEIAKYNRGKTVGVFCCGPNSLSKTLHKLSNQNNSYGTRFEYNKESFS

`CCOC(=O)[C@H](Cc1ccccc1)NC(=O)CCC1CC(OC(=O)NCCc2ccc(F)cc2)CC2(CCCC(COC(=O)NCCOc3ccccc3)O2)O1` (stereo not given in full): the composite z-score in test [1] is 0.424; in [6] it was 0.751; in test [7], -0.0762; in the test with Torsin-1A (Homo sapiens) [8] it was 0.227; with Torsin-1A (Homo sapiens) [9], 1.11; in test [10], 1.23. The same compound yielded a composite z-score in test [12] of 0.0594. In addition, the z-score in test [2] is -0.715 (inactive); in [3] it was -0.661 (inactive); in test [4] it was -0.253 (inactive); in test [5], 0.327 (inactive); in test [11], -0.558 (inactive); in [13] it was -1.41 (inactive). Besides, the z-score is 0.363 (inactive) in [14]; -0.619 (inactive) in test [15]; 0.272 (inactive) in [16]; -0.345 in [17]; 1.26 (inactive) in test [18]; 0.767 (inactive) in test [19]. In test [20], this compound came in with a z-score of 0.471.

On to `CO[C@H]1COC(=O)[C@H](CCSC)NC(=O)CC=C[C@@H](C)[C@H](OC)COC(=O)[C@@H](OCc2ccccc2)C=C[C@@H]1C`, for which the composite z-score in [1] was 0.211; in test [6] it was -0.0966; in test [7], -0.101; in the test with Torsin-1A (Homo sapiens) [8], 1.78; with Torsin-1A (Homo sapiens) [9], 0.732; in test [10], 1.9. In test [12], the composite z-score is -0.173. Further, the z-score in [2] was -1.45 (inactive); in test [3], -0.128 (inactive); in [4], -0.0638 (inactive); in [5], 0.74 (inactive); in test [11] it was 0.319 (inactive); in test [13], 0.463 (inactive). The z-score in test [14] was 0.191 (inactive); in test [15], 1.17 (inactive); in test [16], 0.367 (inactive); in test [17], -0.378; in test [18], 0.167 (inactive); in test [19], 0.25 (inactive). The same compound yielded a z-score in test [20] of -0.911.

As for `CC(=O)OC[C@H]1O[C@@H](ON=C(C)CCC(=O)OC[C@H]2O[C@H](C#Cc3ccccc3)C=C[C@@H]2Oc2ccc(C)cc2)[C@H](OC(C)=O)[C@@H](OC(C)=O)[C@@H]1OC(C)=O`, the composite z-score in [1] was 0.428; in test [6] it was 0.29; in test [7], -0.082; with Torsin-1A (Homo sapiens) [8] it was 0.513; in the test with Torsin-1A (Homo sapiens) [9], 0.461; in test [10] it was 1.19. The compound further displayed a composite z-score in test [12] of -0.265. The z-score in test [2] was -1.1 (inactive); in test [3], -0.238 (inactive); in test [4], 2.19 (inactive); in test [5], 0.725 (inactive); in test [11], -0.446 (inactive); in [13], 2.56 (inactive). For the same compound, the z-score was 1.11 (inactive) in test [14]; 0.63 (inactive) in test [15]; 0.612 (inactive) in test [16]; -0.635 in test [17]; 1.04 (inactive) in test [18]; 1.2 (inactive) in test [19]. Further, the z-score in [20] turned out to be 1.38.

`C[C@@H]1CC[C@H]2C(=O)O[C@@H](COc3ccc(C(C)(C)C)cc3)CN2[C@H]1c1ccc(Br)cc1`: the composite z-score in test [1] is 0.0114; in test [6], 0.0826; in test [7], -0.0523; with Torsin-1A (Homo sapiens) [8], 0.159; with Torsin-1A (Homo sapiens) [9], -0.0416; in test [10] it was 0.526. In [12], this compound came in with a composite z-score of -0.103. In addition, the z-score in [2] was -0.0293 (inactive); in [3] it was 0.0807 (inactive); in [4], 0.345 (inactive); in test [5], 0.213 (inactive); in test [11], -0.113 (inactive); in test [13], 1.25 (inactive). The z-score was 0.937 (inactive) in test [14]; -0.897 (inactive) in [15]; 0.588 (inactive) in test [16]; -0.261 in test [17]; -0.271 (inactive) in test [18]; 0.562 (inactive) in test [19]. Moreover, the z-score in [20] is 0.257.
